NIH3T3 tox: cytotoxic compounds in NIH 3T3 cells; NIH 3T3 viability, CellTiter-Glo ATP luminescence, 48-72 h; Potency, µM (top dose mostly 96.7 µM), inactives show at the top dose activity change, negative = cytotoxicity, usual class: inhibitors; 94,000 tested, 4.3% active; also: % is scaled to controls: 0 for no effect and ±100 for the full control effect; nearly all actives have a fitted effect of over 55% in size
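ATP-dependent luminescence (CellTiter-Glo) served as the viability signal for NIH 3T3 cells treated with compound for 48 or 72 hr at 37 °C.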
HEK cytotox: kills HEK 293 cells; HEK 293 viability, ATP luminescence (CellTiter-Glo), 48-72 h; Potency, µM (titrated, usually from 115 µM), for inactives: at the top dose activity change, negative = cytotoxicity, usual class: inhibitors; 94,000 tested, 6.6% active; AID 1345083; also: % is scaled to controls: 0 for no effect and ±100 for the full control effect; nearly all actives have a fitted effect of over 60% in size
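HEK 293 cells at 250 cells/well were exposed to compounds by pintool transfer for 48 or 72 hr at 37 degree Celsius, 5% CO2. Viability was read as ATP-coupled luminescence with CellTiter-Glo after 10 min at room temperature.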
hNpr1 antagonist: blocks ANP-stimulated signaling of human Npr1 receptor | P16066 | HEK293 hNpr1 GloSensor cGMP, ANP-stimulated luminescence | Potency, µM (doses to about 46.3 µM), without a hit: at the top dose activity change, negative = inhibition, hits mostly inhibitors | 76,000 tested, 1.6% active | AID 1347048; calls by dose curve; also: % is scaled to controls: 0 for no effect and ±100 for the full control effect; nearly all actives have a fitted effect of over 60% in size
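HEK293 cells stably expressing human Npr1 and cGMP GloSensor pGS-40F, loaded 2 h with 2% GloSensor reagent, given compound 30 min at room temperature. Luminescence read before and 20 min after 0.1 nM hNppA.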
FLuc inh-1: inhibitors of firefly (Photinus pyralis) luciferase | purified P. pyralis luciferase, luminescence, biochemical | Potency, µM (doses to about 115 µM), usual class: inhibitors | 76,000 tested, 2.5% active | AID 1347043; also: % is scaled to controls: 0 for no effect and ±100 for the full control effect; nearly all actives have a fitted effect of over 65% in size
Target sequence (P08659 whole entry, looked up): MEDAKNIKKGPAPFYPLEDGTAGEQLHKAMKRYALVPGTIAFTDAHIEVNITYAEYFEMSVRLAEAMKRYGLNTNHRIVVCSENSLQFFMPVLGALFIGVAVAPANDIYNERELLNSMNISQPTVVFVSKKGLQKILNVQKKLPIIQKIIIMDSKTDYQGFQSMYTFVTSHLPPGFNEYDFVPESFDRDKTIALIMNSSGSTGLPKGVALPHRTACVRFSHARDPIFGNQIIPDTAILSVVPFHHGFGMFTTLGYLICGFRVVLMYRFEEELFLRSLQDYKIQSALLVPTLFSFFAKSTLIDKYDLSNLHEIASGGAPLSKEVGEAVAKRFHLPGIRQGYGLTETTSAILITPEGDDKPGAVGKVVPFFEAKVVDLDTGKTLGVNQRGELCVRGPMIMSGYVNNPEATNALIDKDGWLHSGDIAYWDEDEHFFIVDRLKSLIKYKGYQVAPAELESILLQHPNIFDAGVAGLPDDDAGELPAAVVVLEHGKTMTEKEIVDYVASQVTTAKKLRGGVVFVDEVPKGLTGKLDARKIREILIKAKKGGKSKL
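FLuc 10nM, D-luciferin 10uM, ATP 10uM, Mg acetate 10mM, Tris acetate pH 7.5, Tween/BSA; cpd qHTS; enzyme added last; CCD luminescence.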
FLuc SDR no ATP: firefly luciferase binding stabilization, ATP absent | Potency, µM (highest dose often 32.7 µM), for inactives: top-dose activation (signal gain), actives largely listed as activators | Purified FLuc-C-HiBiT, Nano-Glo HiBiT luminescence, no ATP | AID 1963318 | shares compounds with FLuc inh-1 | 1,300 tested, 7.8% active; also: nearly all actives have a fitted effect of over 55% in size
FLuc SDR ATP: stabilizes firefly luciferase with ATP present; shares compounds with FLuc inh-1; purified FLuc-C-HiBiT + ATP, HiBiT complementation luminescence; Potency, µM (top dose mostly 32.7 µM), for the others: at the highest dose activation (gain of signal), actives largely listed as activators; 1,300 tested, 8.7% active; AID 1963319;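 also: signal reports ligand binding via conformational change of the enzyme rather than luciferase catalysis; % of control where 0% means no effect; nearly all actives have a fitted effect of over 55% in size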
FLuc inh-2: inhibitors of firefly luciferase enzymatic activity; shares compounds with FLuc inh-1; purified FLuc-C-HiBiT enzyme, luciferin luminescence; 1,300 tested, 42% active; AID 1963320; Potency, µM (top dose mostly 32.7 µM), without a hit: top-dose activity change, negative = inhibition, most hits filed as inhibitors; also: % is scaled to controls: 0 for no effect and ±100 for the full control effect; nearly all actives have a fitted effect of over 70% in size
Starred values were filed as active, the others as inactive; i = inactive; ? = inconclusive; nt = no result given; [ ] = another dose, or the depositor's remark. Rows were chosen to be rich in hits. Some 11% of all compounds tested hit in one or more screens of this group. Unless noted, calls follow the shape of the dose curve; as a rule, active = well fitted curve in the direction sought with a large enough effect; inconclusive = small, poorly fitted or top-dose-only effect, or another doubt; inactive = no such curve, though single readings can be large; an effect the other way counts as inactive or inconclusive. Potency is read from the fitted curve at half-maximal effect.

SMILES	NIH3T3 tox	HEK cytotox	hNpr1 antagonist	FLuc inh-1	FLuc SDR no ATP	FLuc SDR ATP	FLuc inh-2
CCOc1ccc(C(=O)Nc2ccc(-c3nc4ccccc4s3)cc2)cc1[N+](=O)[O-]	nt	nt	nt	nt	13.2%	8.5%	0.2%
CN1CC(C(=O)NCCc2ccc(F)cc2)NC1=O (stereo not drawn)	-35.3%[138 µM]	-22.0%[172 µM]	nt	nt	nt	nt	nt
Cc1ccc(-c2nc(-c3ccccc3)no2)c(Cl)c1	nt	nt	nt	nt	3.94µM*	3.51µM*	0.197µM*
COCC(=O)N1CCC(C(=O)NCC2(c3ccccc3)CCCCC2)CC1	?	?	4.0%	i	nt	nt	nt
COc1ccc(-c2ccccc2C(=O)N2CCOCC2)nn1	-19.6%[138 µM]	0.7%[172 µM]	nt	nt	nt	nt	nt
O=C(C1CCCC1)N1CCC(c2nn(-c3ccccn3)c(=O)[nH]2)CC1	-1.6%[138 µM]	-1.2%[172 µM]	nt	nt	nt	nt	nt
CC1(c2ccccc2)N(Cc2ccc(O)cc2)C(=O)OC12CCN(C(=O)C1CCC1)CC2 (stereo not drawn)	?	?	3.7%[70.6 µM]	i	nt	nt	nt
Cc1ccc(Cl)cc1NC(=O)N1CCC(n2cnnc2C2CC2)C1 (stereo not drawn)	i	?	0.8%	i	nt	nt	nt
CN(CC(O)COc1cccc(CNCCOc2ccccc2)c1)C1CCCCC1 (stereo not drawn)	?	?	7.2%	i	nt	nt	nt
COc1ccc(CN2CCOc3nc(-c4cc5ccccc5o4)ncc3C2=O)cc1	-14.1%[138 µM]	?	?	3.55µM*	16.0%[49.3 µM]	16.4%[49.3 µM]	8.05µM*
Cc1ccc(C(=O)Nc2onc3c2CCCC3)cc1	nt	nt	nt	nt	?	3.94µM*	0.989µM*
CCOCC1(C)COc2ccc(C(=O)Nc3ccccc3)cc2N1 (stereo not drawn)	?	?	-3.8%[70.6 µM]	10µM*	21.9%[49.3 µM]	13.1%[49.3 µM]	?
Cc1ccc2nc(-c3ccc(NC(=O)COc4ccc(Cl)c(C)c4)cc3)sc2c1	nt	nt	nt	nt	15.5%	9.6%	-10.8%
CCNc1cc(N2CCC(CCC(=O)Nc3ccc4c(c3)OCCO4)CC2)ncn1	?	?	-28.4%	7.94µM*	17.9%	19.3%	?
COc1ccccc1C(=O)Nc1onc2c1CCCC2	nt	nt	nt	nt	13.7%	?	9.89µM*
Fc1ccc(-c2cn3cc(Cc4ccccc4)sc3n2)cc1	nt	nt	nt	nt	?	?	0.279µM*
COc1cc(NC(=O)c2ccc3c(c2)N(C)C2CCCN2C3=O)cc(OC)c1 (stereo not drawn)	-11.8%	?	-7.7%	i	nt	nt	nt
O=C(Nc1ccccc1F)N1CCC(N2C(=O)C3(CCCCC3)C2c2ccncc2)CC1 (stereo not drawn)	-25.8%	?	6.0%	?	nt	nt	nt
CCN1C(=O)CCN(C(=O)COCCOC)CC12CCOCC2	-12.6%	-5.1%	nt	nt	nt	nt	nt
COc1cccc(CN2CCc3c(cc(C(=O)Nc4cc(C)ccc4OC)n3C)C2)c1	?	31.6µM*	-5.7%	8.91µM*	11.8%	14.0%	-11.5%
O=C(NC1CCCC1)C1CCCN1C(=O)c1cccc(-c2cccnc2)c1 (stereo not drawn)	0.9%	i	nt	nt	nt	nt	nt
O=C(Cc1cccc(F)c1)N1CC(Oc2ccc(-c3nc(-c4ccccc4)no3)cc2)C1	-12.9%	?	7.94µM*	2µM*	13.5%	15.0%	?
CC1(NC(=O)C2CC2)CN(Cc2nc(-c3cccc(F)c3)cs2)C1	-19.8%[138 µM]	?	25.1µM*	2.82µM*	?	18.9%[49.3 µM]	?
Cc1ccc(C)c(N2CCN(C(=O)c3ccc(NC(=O)c4nsc5ccccc45)cc3)CC2)c1	nt	nt	nt	nt	16.5%	?	?
COc1ccc(OC)c(CN2CCCn3nc(C)c(-c4ccnn4C(C)C)c32)c1	-17.7%[138 µM]	?	-17.9%[70.6 µM]	i	nt	nt	nt

Screening results (PubChem BioAssay)
